Results on seven molecules are retold here after PubChem BioAssay (EPA / NIEHS).

Read-out in assay [1]: NAD(P)H dehydrogenase [quinone] 1 (NQO1), NQO1 (gene 1728)
As to the kind of experiment: LTEA_HepaRG_NQO1: Life Technologies and Expression Analysis (LTEA) Assay for NAD(P)H dehydrogenase [quinone] 1 (NQO1) using HepaRG (AID 2283526). As to conditions: mRNA level, 48 h; actives raise or lower the signal. The method, boiled down:
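Differentiated HepaRG cells, plated 48 h and then switched to serum-free induction medium, were exposed in duplicate for 48 h to 8-point half-log concentrations up to 100 uM in 0.5% DMSO. mRNA measured by qRT-PCR, normalized to ACTB, GAPDH, POLR2A; bidirectional fit versus DMSO.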

Read-out in assay [2]: Nuclear factor erythroid 2-related factor 2 (Homo sapiens) (UniProt Q16236)
The assay is described as follows: LTEA_HepaRG_NFE2L2: Life Technologies and Expression Analysis (LTEA) Assay for Nuclear factor erythroid 2-related factor 2 (NFE2L2) Transcription Factor using HepaRG (AID 2283527).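 As to outcome: TaqMan qRT-PCR transcript level normalised to ACTB GAPDH and POLR2A housekeeping genes.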 As to conditions: mRNA level, 48 h; actives raise or lower the signal. The essentials: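 Transcript level of NFE2L2 is the read-out, measured by microfluidic TaqMan qRT-PCR and normalized to three housekeeping genes. Human HepaRG cultures received test chemical for 48 h at up to 100 uM in half-log steps. Gain or loss of signal is fitted relative to 0.5% DMSO.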

Read-out in assay [3]: succinate dehydrogenase complex iron sulfur subunit B (SDHB), SDHB (gene 6390)
As to the kind of experiment: LTEA_HepaRG_SDHB: Life Technologies and Expression Analysis (LTEA) Assay for succinate dehydrogenase complex iron sulfur subunit B (SDHB) using HepaRG (AID 2283528). As to conditions: mRNA level, 48 h; actives raise or lower the signal. The essentials: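 HepaRG, 48 h exposure, 8-pt half-log series from 100 uM in 0.5% DMSO, duplicates. Readout: SDHB mRNA by Fluidigm qRT-PCR vs housekeeping genes; bidirectional fit relative to DMSO.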

Read-out in assay [4]: Signal transducer and activator of transcription 3 (Homo sapiens) (UniProt P40763)
The assay is described as follows: LTEA_HepaRG_STAT3: Life Technologies and Expression Analysis (LTEA) Assay for Signal transducer and activator of transcription (STAT3) using HepaRG (AID 2283529). As to conditions: mRNA level, 48 h; actives raise or lower the signal. The method, boiled down: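 Read-out is STAT3 mRNA level by qRT-PCR, normalized to three housekeeping genes, in human HepaRG liver cells treated for 48 h. Concentrations ran from 100 uM downward in half-log steps; curves were fitted for gain or loss relative to 0.5% DMSO.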

Read-out in assay [5]: solute carrier (SLCO1B1), SLCO1B1 (gene 10599)
As to the kind of experiment: LTEA_HepaRG_SLCO1B1: Life Technologies and Expression Analysis (LTEA) Assay for solute carrier (SLCO1B1) using HepaRG (AID 2283530). The note with it: mRNA level, 48 h; actives raise or lower the signal. The method, boiled down: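 Human HepaRG cultures treated for 48 h with an eight-concentration half-log series topping at 100 uM; SLCO1B1 measured by qRT-PCR and fitted bidirectionally relative to DMSO.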

Read-out in assay [6]: sulfotransferase 2A1 (SULT2A1), SULT2A1 (gene 6822)
As to the kind of experiment: LTEA_HepaRG_SULT2A1: Life Technologies and Expression Analysis (LTEA) Assay for sulfotransferase 2A1 (SULT2A1) using HepaRG (AID 2283531). As to conditions: mRNA level, 48 h; actives raise or lower the signal. The method, boiled down: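 Gene-expression endpoint in a human liver cell line: SULT2A1 mRNA change after 48 h chemical treatment, curves fitted in both directions relative to 0.5% DMSO vehicle. Concentrations spanned eight half-log steps from 100 uM.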

Read-out in assay [7]: Transforming Growth Factor (TGFA), TGFA (gene 7039)
As to the kind of experiment: LTEA_HepaRG_TGFA: Life Technologies and Expression Analysis (LTEA) Assay for Transforming Growth Factor (TGFA) using HepaRG (AID 2283532). The note with it: mRNA level, 48 h; actives raise or lower the signal. The method, boiled down: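 HepaRG (human liver line), 48 h exposure, 8 conc. half-log down from 100 uM, 0.5% DMSO vehicle, duplicates; serum-free induction medium. TGFA mRNA by TaqMan qRT-PCR, ACTB/GAPDH/POLR2A normalization; gain/loss fit vs DMSO.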

Read-out in assay [8]: Transforming Growth Factor (TGFB1), TGFB1 (gene 7040)
The assay is described as follows: LTEA_HepaRG_TGFB1: Life Technologies and Expression Analysis (LTEA) Assay for Transforming Growth Factor (TGFB1) Transporter using HepaRG (AID 2283533). The note with it: mRNA level, 48 h; actives raise or lower the signal. The essentials:
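Eight-point concentration-response (max 100 uM, half-log) in HepaRG under serum-free induction conditions, 48 h. TGFB1 mRNA by qRT-PCR, housekeeping-normalized.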

Read-out in assay [9]: TIMP1, TIMP1 (gene 7076)
The assay is described as follows: LTEA_HepaRG_TIMP1: Life Technologies and Expression Analysis (LTEA) Assay for TIMP1 using HepaRG (AID 2283534). As to conditions: mRNA level, 48 h; actives raise or lower the signal. The essentials: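 TIMP1 induction or repression in HepaRG cells after 48 h chemical exposure (eight concentrations, highest 100 uM), assessed by normalized qRT-PCR with bidirectional fitting to DMSO controls.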

Read-out in assay [10]: Tumor necrosis factor receptor 1 (TNFRSF1A), TNFRSF1A (gene 7132)
The assay is described as follows: LTEA_HepaRG_TNFRSF1A: Life Technologies and Expression Analysis (LTEA) Assay for Tumor necrosis factor receptor 1 (TNFRSF1A) using HepaRG (AID 2283535). As to conditions: mRNA level, 48 h; actives raise or lower the signal. The essentials: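 Assay uses 48 h chemical treatment of differentiated HepaRG monolayers, tested in duplicate at eight concentrations from 100 uM downward in 0.5% DMSO. mRNA is normalized to ACTB, GAPDH and POLR2A, with induction or suppression fitted relative to vehicle.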

Read-out in assay [11]: Thyroid Hormone Responsive (THRSP), THRSP (gene 7069)
As to the kind of experiment: LTEA_HepaRG_THRSP: Life Technologies and Expression Analysis (LTEA) Assay for Thyroid Hormone Responsive (THRSP) using HepaRG (AID 2283536). As to conditions: mRNA level, 48 h; actives raise or lower the signal. The essentials:
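mRNA induction or loss relative to 0.5% DMSO vehicle was fitted bidirectionally across an eight-point curve whose highest exposure was 100 uM. Human HepaRG liver cells received chemicals in duplicate over 48 h before RNA extraction.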

Read-out in assay [12]: UDP glucuronosyltransferase (UGT1A1), UGT1A1 (gene 54658)
The assay is described as follows: LTEA_HepaRG_UGT1A1: Life Technologies and Expression Analysis (LTEA) Assay for UDP glucuronosyltransferase (UGT1A1) using HepaRG (AID 2283538). As to conditions: mRNA level, 48 h; actives raise or lower the signal. The method, boiled down: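 Differentiated human HepaRG cells in serum-free induction medium were exposed in duplicate for 48 h to eight half-log concentrations up to 100 uM in 0.5% DMSO. UGT1A1 mRNA was quantified by TaqMan qRT-PCR, normalized to ACTB, GAPDH and POLR2A, and fitted bidirectionally against DMSO.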

Read-out in assay [13]: UDP glucuronosyltransferase (UGT1A6), UGT1A6 (gene 54578)
As to the kind of experiment: LTEA_HepaRG_UGT1A6: Life Technologies and Expression Analysis (LTEA) Assay for UDP glucuronosyltransferase (UGT1A6) using HepaRG (AID 2283539). As to conditions: mRNA level, 48 h; actives raise or lower the signal. The method, boiled down: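 Measures mRNA change in HepaRG hepatic cells exposed 48 h to chemicals (eight-point, maximum 100 uM, 0.5% DMSO vehicle) in serum-free induction medium. Expression normalized to endogenous controls; DMSO served as negative control and baseline.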

Read-out in assay [14]: X-box binding protein 1 (XBP1), XBP1 (gene 7494)
As to the kind of experiment: LTEA_HepaRG_XBP1: Life Technologies and Expression Analysis (LTEA) Assay for X-box binding protein 1 (XBP1) using HepaRG (AID 2283540). As to conditions: mRNA level, 48 h; actives raise or lower the signal. The method, boiled down:
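Eight concentrations (half-log, highest 100 uM, 0.5% DMSO) tested in duplicate on HepaRG cells over 48 h in serum-free induction medium; qRT-PCR of XBP1 normalised to ACTB, GAPDH, POLR2A.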

The nature of assay [15]: LTEA_HepaRG_LDH_cytotoxicity: Cytotoxicity Assessment in the Life Technologies and Expression Analysis (LTEA) Assay (AID 2283563; active = hit-call score of the fitted dose curve at least 0.9, where 1 is the maximum;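 as to AC50: LDH activity released into spent culture medium as a marker of cell death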). The essentials:
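Spent-medium LDH after 48 h chemical exposure of HepaRG cells in serum-free induction medium; eight concentrations, half-log dilutions from 100 uM, duplicate wells, fitted upward relative to 0.5% DMSO.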

Assay [16] in a line: TOX21_p53_BLA_p2_viability: Viability Assessment in the Tox21 HCT-116 p53 Agonism Beta-lactamase Assay, Phase 2 (AID 2283591; active = hit-call score of the fitted dose curve at least 0.9, where 1 is the maximum;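 also: compound exposure lasted 16 h at 37 °C; actives lower the ATP signal meaning cytotoxicity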). The method, boiled down:
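Cytotoxicity readout: CellTiter-Glo ATP luminescence, 30 min at room temperature, after the beta-lactamase read. Cells were HCT116 exposed 16 h at 37C to compounds pin-transferred at 217-fold dilution from DMSO stocks.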

The target in assay [17] is Cellular tumor antigen p53 (Homo sapiens) (UniProt P04637). The assay is described as follows: TOX21_p53_BLA_p2_ratio: Tox21 HCT-116 p53 Agonism Beta-lactamase Assay, Ratio, Phase 2 (AID 2283592; active = hit-call score of the fitted dose curve at least 0.9, where 1 is the maximum). The method, boiled down: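 Human colon HCT116 cells with an inducible p53 beta-lactamase reporter are exposed to test chemicals for 16 h at 37C. Reporter induction is read as the 460/530 nm emission ratio after CCF4-AM loading, normalized to DMSO.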
Chain of Cellular tumor antigen p53 (Homo sapiens) (P04637 whole entry, looked up): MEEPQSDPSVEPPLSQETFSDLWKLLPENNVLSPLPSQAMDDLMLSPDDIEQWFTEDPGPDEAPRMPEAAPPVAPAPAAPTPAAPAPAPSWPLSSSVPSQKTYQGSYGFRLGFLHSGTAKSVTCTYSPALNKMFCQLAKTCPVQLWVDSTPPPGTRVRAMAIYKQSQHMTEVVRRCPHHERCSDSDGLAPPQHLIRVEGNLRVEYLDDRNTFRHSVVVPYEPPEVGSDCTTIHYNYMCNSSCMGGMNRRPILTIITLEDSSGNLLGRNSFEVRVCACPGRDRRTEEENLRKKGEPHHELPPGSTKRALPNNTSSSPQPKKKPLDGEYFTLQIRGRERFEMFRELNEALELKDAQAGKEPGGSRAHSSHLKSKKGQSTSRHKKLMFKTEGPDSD

The nature of assay [18]: ATG_XTT_Cytotoxicity: Cytotoxicity Assessment in the Attagene TRANS-FACTORIAL HepG2 Assay (AID 2283584; active = hit-call score of the fitted dose curve at least 0.9, where 1 is the maximum). The method, boiled down:
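24 h chemical exposure of reporter-transfected HepG2; XTT signal loss vs DMSO indicates cytotoxicity.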

Inconclusive results are not listed. The source made the active and inactive calls. The calls were made as follows, unless noted: active = hit-call score of the fitted dose curve at least 0.9, where 1 is the maximum; inactive = score below 0.9.

One may read the AC50 as the midpoint of the concentration-response curve, whichever way the signal moves.

Chain of Nuclear factor erythroid 2-related factor 2 (Homo sapiens) (Q16236 whole entry, looked up): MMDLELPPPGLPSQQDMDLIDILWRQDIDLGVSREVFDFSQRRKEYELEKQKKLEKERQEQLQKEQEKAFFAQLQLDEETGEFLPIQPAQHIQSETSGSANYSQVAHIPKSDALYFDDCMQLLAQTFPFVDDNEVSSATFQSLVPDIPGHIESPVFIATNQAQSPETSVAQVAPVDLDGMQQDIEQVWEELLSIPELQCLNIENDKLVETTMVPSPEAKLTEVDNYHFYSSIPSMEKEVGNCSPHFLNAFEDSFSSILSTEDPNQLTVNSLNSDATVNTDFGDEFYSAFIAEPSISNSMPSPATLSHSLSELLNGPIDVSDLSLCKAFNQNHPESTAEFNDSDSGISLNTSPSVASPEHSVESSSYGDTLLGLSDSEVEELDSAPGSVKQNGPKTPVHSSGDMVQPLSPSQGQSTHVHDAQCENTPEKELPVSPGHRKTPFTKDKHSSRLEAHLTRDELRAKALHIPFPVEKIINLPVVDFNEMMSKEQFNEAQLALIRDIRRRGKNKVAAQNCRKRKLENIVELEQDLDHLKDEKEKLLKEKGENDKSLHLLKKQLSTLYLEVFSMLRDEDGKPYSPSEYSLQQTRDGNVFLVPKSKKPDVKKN
Chain of Signal transducer and activator of transcription 3 (Homo sapiens) (P40763 whole entry, looked up): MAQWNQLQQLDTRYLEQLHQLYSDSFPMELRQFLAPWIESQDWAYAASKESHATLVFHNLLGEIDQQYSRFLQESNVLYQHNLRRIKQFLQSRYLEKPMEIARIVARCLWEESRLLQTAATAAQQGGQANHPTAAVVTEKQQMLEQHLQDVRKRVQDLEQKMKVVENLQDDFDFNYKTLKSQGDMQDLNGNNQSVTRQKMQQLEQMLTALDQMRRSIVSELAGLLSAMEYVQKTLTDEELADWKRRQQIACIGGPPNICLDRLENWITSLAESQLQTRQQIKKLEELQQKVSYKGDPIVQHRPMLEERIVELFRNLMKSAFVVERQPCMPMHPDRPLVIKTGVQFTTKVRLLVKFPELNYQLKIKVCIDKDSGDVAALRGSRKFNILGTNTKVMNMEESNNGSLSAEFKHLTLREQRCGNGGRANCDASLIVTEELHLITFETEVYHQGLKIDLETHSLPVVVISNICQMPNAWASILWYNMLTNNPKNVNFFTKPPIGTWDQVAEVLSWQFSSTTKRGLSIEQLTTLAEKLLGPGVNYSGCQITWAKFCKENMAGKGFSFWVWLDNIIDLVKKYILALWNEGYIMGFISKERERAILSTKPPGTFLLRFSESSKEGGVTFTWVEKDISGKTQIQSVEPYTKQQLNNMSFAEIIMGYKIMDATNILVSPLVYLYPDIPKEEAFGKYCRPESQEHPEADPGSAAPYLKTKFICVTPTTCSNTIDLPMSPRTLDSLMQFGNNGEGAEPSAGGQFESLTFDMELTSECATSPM

As for `c1ccc(-c2ccccc2)cc1`, the outcome in assay [1], in [2], in assay [3], in [4], in assay [5] and in [6] was inactive. The molecule was classed as inactive in assay [7], in assay [8], in assay [9], in assay [10], in [11] and in assay [12]. Also, the call in [13], in assay [14], in [15], in assay [16] and in assay [17] was inactive.
In the case of `Nn1cnnc1`, the result in [1], in assay [2], in assay [3], in assay [4], in assay [5] and in assay [6] was inactive. For the same molecule, the molecule was classed as inactive in assay [7], in [8], in assay [9], in assay [10], in [11] and in assay [12]. In addition, the outcome in assay [13], in assay [14], in assay [15], in assay [18], in assay [16] and in assay [17] was inactive.
For the molecule `C=CC(N)=O`, the outcome in [1], in assay [2], in assay [3], in assay [4], in [5] and in assay [6] was inactive. The outcome in [7], in assay [8], in assay [9], in assay [10], in assay [11] and in assay [12] was inactive. The result in assay [13], in [14], in [15], in assay [16] and in assay [17] was inactive.
As to `CO/C=C(/C(=O)OC)c1ccccc1COc1cccc(C(F)(F)F)n1`, the outcome in assay [1], in [3], in assay [8], in assay [14], in [18] and in [16] was inactive. Besides, the AC50 in assay [2] is 21.6 µM (active); in assay [4] it was 3.4 µM (active); in [5], 8.29 µM (active); in [6] it was 21.5 µM (active); in [7] it was 10.6 µM (active); in assay [9], 26.8 µM (active). Further, the concentration at half-maximal activity (AC50) in assay [10] was 4.97 µM (active); in assay [11] it was 7.31 µM (active); in assay [12], 20.5 µM (active); in [13] it was 22.2 µM (active); in assay [15], 21.2 µM (active); in assay [17], 2.77 µM (active).
In the case of `C=CC(=O)NCNC(=O)C=C`, the molecule was called inactive in assay [1], in assay [2], in [3], in assay [4], in assay [5] and in assay [6]. Further, the call in assay [7], in assay [8], in [9], in assay [10], in assay [11] and in [12] was inactive. Moreover, the outcome in assay [13], in assay [14], in assay [15], in [18] and in assay [16] was inactive.
On to `Cc1ccccc1O`, for which the call in assay [1], in assay [2], in assay [3], in assay [4], in [5] and in assay [6] was inactive. Also, the call in assay [7], in assay [8], in assay [9], in [10], in assay [11] and in assay [12] was inactive. In addition, the call in [13], in assay [14], in assay [15], in assay [18], in [16] and in [17] was inactive.
As to `NS(=O)(=O)C(F)(F)C(F)(F)C(F)(F)C(F)(F)C(F)(F)C(F)(F)C(F)(F)C(F)(F)F`, the AC50 is 12.8 µM (active) in [1]; 2.76 µM (active) in assay [2]; 4.97 µM (active) in assay [3]; 15.2 µM (active) in assay [4]; 9.33 µM (active) in [5]; 13.1 µM (active) in assay [6]. Moreover, the AC50 in assay [7] is 12 µM (active); in [8], 39.4 µM (active); in assay [9] it was 12.4 µM (active); in assay [10] it was 29.4 µM (active); in assay [11] it was 7.4 µM (active); in assay [12], 10.1 µM (active). In addition, the half-maximal activity concentration (AC50) in assay [13] is 13.3 µM (active); in assay [14], 3.63 µM (active); in [15] it was 31.4 µM (active). Moreover, the result in [18], in [16] and in assay [17] was inactive.
